# CYP2C9 inh – inhibitors of human CYP2C9; inhibition, % at 5 µM; hit rate 20% among 96,000; AID 777; CYP2C9 Supersomes, luciferin-H conversion, luminescence;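 active = blocking of liver enzyme CYP2C9 beyond about 50% at 5 µM, limit read from the data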
# Target sequence (P11712 whole entry, looked up): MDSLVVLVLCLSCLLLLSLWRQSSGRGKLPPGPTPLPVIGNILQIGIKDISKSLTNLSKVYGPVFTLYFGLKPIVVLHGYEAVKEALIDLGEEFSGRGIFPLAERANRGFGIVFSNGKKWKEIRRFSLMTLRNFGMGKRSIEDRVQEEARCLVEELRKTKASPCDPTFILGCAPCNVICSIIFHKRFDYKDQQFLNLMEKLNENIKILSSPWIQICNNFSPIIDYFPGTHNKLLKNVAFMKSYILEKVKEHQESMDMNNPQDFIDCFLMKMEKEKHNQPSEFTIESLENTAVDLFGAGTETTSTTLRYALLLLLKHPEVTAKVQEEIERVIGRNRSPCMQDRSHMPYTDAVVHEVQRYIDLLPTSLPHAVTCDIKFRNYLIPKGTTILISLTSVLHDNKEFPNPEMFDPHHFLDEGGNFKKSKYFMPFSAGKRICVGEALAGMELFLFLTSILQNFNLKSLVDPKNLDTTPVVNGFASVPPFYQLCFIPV
# CYP2C19 inh – inhibitors of human CYP2C19. P33261. CYP2C19 Supersomes, luciferin-H EGE luminescence, 30 min. inhibition, % at 5 µM. hit rate 21% among 96,000. AID 778;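 active = CYP2C19 inhibition above a set limit at 5 µM in the primary screen, cut at about 50% in these data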;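 note: plate controls were negative control wells for no effect and 2.5 mM tranylcypromine positive control for full effect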
# CYP2C19 act – increases human CYP2C19 enzyme activity; recombinant CYP2C19, luciferin-H EGE luminescence; stronger effect = higher value; 0 = fully inhibited enzyme, 1 = untreated enzyme; AID 1025; activation factor at 5 µM; P33261; 96,000 tested, under 10 active;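 active = activation factor of at least 2 at 5 µM in the primary screen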;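 note: 0 = wells with 2.5 mM tranylcypromine and 1 = vehicle-only wells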
# Measles CPE – protection of cells from measles virus. AID 841. hit rate 1.5% among 140,000. protection (pct of control), % at 4 µM. Measles virus-infected cells, CPE protection, absorbance; in the data active = protection mostly above about 24%, no sharp cut-off; inactive = mostly below about 26%
# CYP2C9 act – activators of human CYP2C9; recombinant CYP2C9, luciferin-H conversion, luminescence; stronger effect = higher value; factor 1 = untreated enzyme, 0 = blocked; hit rate 1.4% among 96,000; activation factor at 5 µM;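 active = activation factor of 2 or more for CYP2C9 at a 5 µM dose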;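 note: 0 = sulfaphenazole-blocked wells and 1 = vehicle-only wells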
# Active calls of the source: *; nt = no result given. The list is not random: actives were taken first. Their share in the collection is about 22%.
SMILES,CYP2C9 inh,CYP2C19 inh,CYP2C19 act,Measles CPE,CYP2C9 act
COc1cccc(-c2nn3c(-c4cccc(C)c4)nnc3s2)c1,76*,89*,0.1,13,0.2
COc1ccc(OC)c(NC(=S)NN2CCOCC2)c1,3,30,0.7,57*,1
COc1ccc(/C=N/N2CCN(C3c4ccccc4-c4ccccc43)CC2)cc1O,nt,nt,nt,7,nt
CC(C)CCn1c(SCC(N)=O)nc2c1c(=O)n(C)c(=O)n2C,-2,-14,1.1,2,1
CCOC(=O)C1=C(C)OC(N)=C(C#N)C1C1CCCCC1 (stereo not drawn),31,84*,0.2,12,0.7
Cc1ccccc1NC(=O)c1sc2nc3c(c(-c4ccco4)c2c1N)CCCC3,64*,46,0.5,10,0.4
O=C1[C@@H]2C(c3ccccc3Cl)=NO[C@@H]2C(=O)N1Cc1ccccc1,73*,99*,0,17,0.3
CCOc1cc(C(=O)N2CCN(c3ccc(C(C)=O)cc3)CC2)cc(OCC)c1OCC,17,4,1,6,0.8
Cc1ccc(C(=O)O)cc1S(=O)(=O)N1CCOCC1,-16,4,1,28,1.2
CC1(C)Cc2c(C#N)c(N3CCOCC3)nc(-c3ccccc3)c2CO1,nt,nt,nt,6,nt
CCOC(=O)C1(C)/C(=N/Nc2ccccc2Cl)C(=O)C(=O)N1c1ccccc1 (stereo not drawn),6,4,1,3,0.9
O=c1[nH]c(CSc2nnc(-c3ccccc3)n2-c2ccccc2)nc2ccccc12,nt,nt,nt,28*,nt
O=C(NCCC1=CCCCC1)c1cnc2n(c1=O)CCS2,nt,nt,nt,7,nt
CCOC(=O)C1=C(N)OC2=C(C(=O)CC(C)(C)C2)C1c1cccnc1 (stereo not drawn),71*,76*,0.2,8,0.3
CCOC(=O)CC(Nc1nc(N2CCOCC2)nc(N2CCOCC2)n1)c1ccccc1Cl (stereo not drawn),53*,68*,0.3,7,0.5
O=C(c1ccc(S(=O)(=O)N2CCCCC2)cc1)N1CCCc2ccccc21,76*,27,0.7,9,0.2
COc1cc(CNCc2ccccn2)ccc1OCc1ccc(Cl)cc1Cl,17,73*,0.3,20,0.8
O=C(CSc1nc2ccccc2c(=O)n1CCCN1CCOCC1)Nc1cccc(S(=O)(=O)N2CCCCCC2)c1,nt,nt,nt,8,nt
Cc1ccc(OCCn2cc(Br)c(=O)[nH]c2=O)cc1,2,11,0.9,12,1
CCCCC(=O)Nc1ccc(C(=O)Nc2nc(CC(=O)OCC)cs2)cc1,68*,22,0.8,9,0.3
COCCN1CCN(c2cc(-c3ccccc3)nc3cc(-c4cccc(F)c4)nn23)CC1,nt,nt,nt,4,nt
O=C(CN1C(=O)CCSc2ccccc21)Nc1cccc(F)c1,67*,78*,0.2,4,0.3
COc1cc(NC(=O)C2CCC(CNc3c(N4CCC(C)CC4)c(=O)c3=O)CC2)cc(OC)c1 (stereo not drawn),51*,33,0.7,18,0.5
CC(=O)Cc1nsc(Nc2ccc3c(c2)OCCO3)n1,72*,45,0.6,8,0.3
COC(=O)c1cc2c(C)c(C)c3ccccn3c-2c1C(=O)OC,-16,9,0.9,30,1.2
SMILES,CYP2C9 inh,CYP2C19 inh,CYP2C19 act,Measles CPE,CYP2C9 act
CCOC(=O)Cc1csc(NC(=O)c2ccc3c(c2)OCO3)n1,36,4,1,3,0.6
CCS(=O)(=O)CCSc1nc2c(cc1C#N)CCCC2,10,23,0.8,11,0.9
CC(O)CNc1nc2ccccc2n1CC(=O)NCCc1ccc(Cl)cc1 (stereo not drawn),36,50*,0.5,12,0.6
COc1cc(-c2nnc3sc(-c4ccco4)nn23)cc(OC)c1OC,65*,36,0.6,18,0.4
CCc1ccc(CNc2ccc(O)cc2)cc1,23,82*,0.2,5,0.8
O=C(COC(=O)CNC(=O)c1ccccc1)Nc1ccc(Cl)cc1C(F)(F)F,nt,nt,nt,7,nt
O=C1c2[nH]nc(-c3ccccc3O)c2C(c2ccccc2F)N1Cc1ccco1 (stereo not drawn),95*,85*,0.1,7,0.1
COc1ccc(OC)c(-n2nnnc2SCC(=O)Nc2ccc(C(=O)N3CCCCC3)cc2)c1,67*,78*,0.2,17,0.3
COc1ccc(CN2C(=O)c3ccccc3C2=O)cc1C(=O)Nc1ccc(C)cc1C,nt,nt,nt,20,nt
COc1cccc(NC(=O)Cn2cc3c(n2)CCCCC3)c1,6,10,0.9,4,0.9
COc1ccc(C(=O)NC(=S)Nc2ccc3c4c(cccc24)CC3)cc1OC,nt,nt,nt,30,nt
O=C(CCSc1ccccc1)Nc1ccc(S(=O)(=O)N2CCOCC2)cc1,85*,55*,0.4,3,0.2
CC(C)[C@H](NC(=O)c1ccc(C(C)(C)C)cc1)C(=O)Nc1nnc(C2CC2)s1,nt,nt,nt,3,nt
CCCCNCC(=O)Nc1ccc(NC(=O)CNCCCC)cc1,13,1,1,22,0.9
COc1ccc(/C=C/C(=O)OCC(=O)Nc2ccc(Cl)c(S(=O)(=O)N(C)C)c2)cc1OC,nt,nt,nt,7,nt
Cn1cc(Cl)c(-c2nc3ccccc3[nH]2)n1,32,62*,0.4,9,0.7
COc1ccc(NCc2nnc(SCC(=O)Nc3cc(C)cc(C)c3)o2)cc1,4,20,0.8,2,1
O=C(c1ccccc1)c1ccccc1N/C=C/c1nnnn1-c1ccccc1,46,73*,0.3,11,0.5
CN(C)CC(C)(C)CNS(=O)(=O)c1cccc2nsnc12,nt,nt,nt,1,nt
CCOC(=O)C1=C(C)N(C)C(=O)C1CC(=O)O (stereo not drawn),-11,-10,1.1,15,1.1
COc1ccc(N2CC(O)=C(c3n(C)c4ccccc4[n+]3C)C2=N)cc1,-11,-13,1.1,16,1.1
O=S(=O)(c1ccccc1)c1nc(Nc2ccccc2N2CCOCC2)sc1Cl,88*,74*,0.3,4,0.1
COC(=O)C1=C(C(=O)OC)SC2(S1)C(C(=O)OC)=C(C(=O)OC)SC1=C2c2cc(C)ccc2NC1(C)C,87*,82*,0.2,14,0.1
O=c1c2cnn(-c3ccccc3)c2nc(-c2cccs2)n1-c1cccc(Cl)c1,nt,nt,nt,4,nt
CCCN(CCC)C(=O)CC(c1ccccc1)c1ccc(C)cc1O (stereo not drawn),52*,43,0.6,26,0.5
SMILES,CYP2C9 inh,CYP2C19 inh,CYP2C19 act,Measles CPE,CYP2C9 act
Clc1cccc(-c2nnc(SC/C=C/c3ccccc3)n2Cc2ccco2)c1,67*,65*,0.4,2,0.3
COc1ccc(OC)c(C2C=C(C34CC5CC(CC(C5)C3)C4)NC(=S)N2)c1 (stereo not drawn),nt,nt,nt,34*,nt
Nc1ccc2nc(SCC(=O)Nc3ccc(N4CCOCC4)c(Cl)c3)sc2c1,nt,nt,nt,30,nt
O=C1NC(c2ccccc2)=NC1(NS(=O)(=O)c1ccc(Cl)cc1)C(F)(F)F (stereo not drawn),nt,nt,nt,11,nt
CSc1nc(NC(C)=O)nc(C)c1Cl,4,-4,1,11,1
Cc1ccc(OCC(=O)NNc2c3ccccc3nc3ccccc23)cc1,nt,nt,nt,1,nt
CC(=O)OC1CC(C)N(C(=O)c2ccccc2)c2ccc(C)cc21 (stereo not drawn),11,85*,0.1,4,0.9
